Assay results: PubChem BioAssay (NCATS)
Records with an inconclusive call do not appear. A number with no mark means an inactive call. Calls come from the whole dose curve; as a rule, active = well fitted cell-killing curve with a large enough effect; inconclusive = small, poorly fitted or top-dose-only effect, or effect the other way; inactive = flat fitted curve, though single readings scatter.

system: CASKI; assay: Primary qHTS to identify gynecologic anti-cancer compounds using libraries of approved drugs and bioactive compounds (AID 1345084); details: Gynecologic cancer cell panel viability, ATPlite luminescence, 48 h; series mostly up to 57.5 µM; activity change, negative = cytotoxicity: at the top concentration; note: nearly all actives have a fitted effect of over 55% in size
Outline: (§1)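 Five-point cytotoxicity, 48 h drug exposure at 37 C, 5% CO2, on cells seeded 16 h beforehand. ATP content read by ATPlite luminescence.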
% is set by controls: 0 for no effect and ±100 for the full control effect.

Structure (SMILES)	activity change, negative = cytotoxicity [%]
C1CN2CCC1CC2	1.25
CCC1(CC)C(=O)NC(=O)NC1=O	-6.79
CC(C)(C)OC(=O)c1ncn2c1[C@@H]1CCCN1C(=O)c1c(Br)cccc1-2	15.2
CN1C(=O)CN=C(c2ccccc2)c2cc([N+](=O)[O-])ccc21	-6.2
CCOC(=O)C(c1c(O)c2ccccc2oc1=O)c1c(O)c2ccccc2oc1=O	9.06
CNC(C)Cc1ccccc1OC (centres undefined)	-1.8
ClCc1cccc(Cl)c1	-3.13
CC(CC(C(N)=O)(c1ccccc1)c1ccccc1)N(C)C (centres undefined)	-2.34
CC1Sc2c(C(=O)O)c(=O)c3cc(F)c(N4CCNCC4)cc3n21 (centres undefined)	3
O=C(CBr)Nc1ccc(Cl)cc1C(=O)c1ccccc1F	8.48
COP(=O)(OC)C(O)C(Cl)(Cl)Cl (centres undefined)	-4.05
C[C@H]1CNCCc2ccc(Cl)cc21	3.7
COc1cc(N)c(Cl)cc1C(=O)NC1CN2CCC1CC2 (centres undefined)	10.3
COC(=O)C1=CCCN(C)C1	-4.45
C[C@@H]1CN(C2CCC(C#N)(c3ccc(F)cc3)CC2)CC[C@]1(C(=O)O)c1ccccc1 (some centres undefined)	8.58
CCOC(=O)NC(O)C(Cl)(Cl)Cl (centres undefined)	-11.2
OC(O)C(Cl)(Cl)Cl	5.26
ClCCCN1CCN(c2cccc(Cl)c2)CC1	0.105
C#C[C@]1(O)C=C[C@H]2[C@@H]3CCC4=CC(=O)CC[C@@H]4[C@H]3CC[C@@]21CC	-1.44
O=C(O)Cc1ccccc1	-2.95

Structure (SMILES)	activity change, negative = cytotoxicity [%]
CC(C)(O)C(Cl)(Cl)Cl	1.51
C[N+]1(CCC(C(N)=O)(c2ccccc2)c2ccccc2)CCCCC1	-8.55
CCc1ccc(C2CCNCC2)cc1	8.33
C[C@]12CC[C@H]3[C@@H](CCC4=CC(=O)CC[C@@H]43)[C@@H]1CC[C@@H]2O	-8.61
Cc1ccc(N=CN(C)C=Nc2ccc(C)cc2C)c(C)c1	-3.07
COP(=O)(OC)OC=C(Cl)Cl	-5.13
CCN1CCCC1CNC(=O)C(O)(c1ccccc1)c1ccccc1 (centres undefined)	-3.21
CN(C)C(=O)Oc1cc(OC(=O)N(C)C)cc(C(O)CNC(C)(C)C)c1 (centres undefined)	-2.58
O=C1CN2CCOC2(c2ccccc2Cl)c2cc(Cl)ccc2N1 (centres undefined)	4.78
COP(=S)(OC)Oc1ccc(Sc2ccc(OP(=S)(OC)OC)cc2)cc1	-1.91
O=C(O)c1nn(Cc2ccc(Cl)cc2Cl)c2ccccc12	-1.06
COCC(=O)N(c1c(C)cccc1C)C(C)C(=O)OC (centres undefined)	1.52
NC(=O)OCCCc1ccccc1	1.28
CCN(CC)CCOC(=O)C(C)(c1ccccc1)c1ccccc1	3.97
CCOP(=S)(OCC)O/N=C(\C#N)c1ccccc1	-2.2
O=C(CCCCl)c1ccc(F)cc1	-3.11
C[N+]1(C)[C@@H]2CC[C@H]1CC(OC(=O)C(CO)c1ccccc1)C2 (some centres undefined)	-0.0787
CC1=C2[C@H]3OC(=O)[C@@H](C)[C@@H]3CC[C@@]2(C)C=CC1=O	9.03
Sc1ccccc1Cl	6.33

system: Es-2; assay: as above; details: Gynecologic cancer cell panel viability, ATPlite luminescence, 48 h; series mostly up to 57.5 µM; activity change, negative = cytotoxicity: at the top concentration
Outline: as §1

Structure (SMILES)	activity change, negative = cytotoxicity [%]
C1CN2CCC1CC2	-0.0573
CCC1(CC)C(=O)NC(=O)NC1=O	0.561
CC(C)(C)OC(=O)c1ncn2c1[C@@H]1CCCN1C(=O)c1c(Br)cccc1-2	3.25
CN1C(=O)CN=C(c2ccccc2)c2cc([N+](=O)[O-])ccc21	5.05
CCOC(=O)C(c1c(O)c2ccccc2oc1=O)c1c(O)c2ccccc2oc1=O	1.67
CNC(C)Cc1ccccc1OC (centres undefined)	4.93
ClCc1cccc(Cl)c1	9.2
CC(CC(C(N)=O)(c1ccccc1)c1ccccc1)N(C)C (centres undefined)	-1.22
CC1Sc2c(C(=O)O)c(=O)c3cc(F)c(N4CCNCC4)cc3n21 (centres undefined)	1.49
O=C(CBr)Nc1ccc(Cl)cc1C(=O)c1ccccc1F	-1.94
COP(=O)(OC)C(O)C(Cl)(Cl)Cl (centres undefined)	0.206
C[C@H]1CNCCc2ccc(Cl)cc21	-2.59
COc1cc(N)c(Cl)cc1C(=O)NC1CN2CCC1CC2 (centres undefined)	6.61
COC(=O)C1=CCCN(C)C1	7.77
C[C@@H]1CN(C2CCC(C#N)(c3ccc(F)cc3)CC2)CC[C@]1(C(=O)O)c1ccccc1 (some centres undefined)	11.8
CCOC(=O)NC(O)C(Cl)(Cl)Cl (centres undefined)	-11.8
OC(O)C(Cl)(Cl)Cl	16.4
ClCCCN1CCN(c2cccc(Cl)c2)CC1	-5.13
C#C[C@]1(O)C=C[C@H]2[C@@H]3CCC4=CC(=O)CC[C@@H]4[C@H]3CC[C@@]21CC	1.52
O=c1[nH]c2cc(Cl)ccc2n1C1CCNCC1	18.3

Structure (SMILES)	activity change, negative = cytotoxicity [%]
O=C(O)Cc1ccccc1	10.8
CC(C)(O)C(Cl)(Cl)Cl	10.9
C[N+]1(CCC(C(N)=O)(c2ccccc2)c2ccccc2)CCCCC1	1.74
CCc1ccc(C2CCNCC2)cc1	-6.03
C[C@]12CC[C@H]3[C@@H](CCC4=CC(=O)CC[C@@H]43)[C@@H]1CC[C@@H]2O	5.66
Cc1ccc(N=CN(C)C=Nc2ccc(C)cc2C)c(C)c1	1.96
COP(=O)(OC)OC=C(Cl)Cl	-1.28
CCN1CCCC1CNC(=O)C(O)(c1ccccc1)c1ccccc1 (centres undefined)	5.39
CN(C)C(=O)Oc1cc(OC(=O)N(C)C)cc(C(O)CNC(C)(C)C)c1 (centres undefined)	-1.05
O=C1CN2CCOC2(c2ccccc2Cl)c2cc(Cl)ccc2N1 (centres undefined)	3.2
COP(=S)(OC)Oc1ccc(Sc2ccc(OP(=S)(OC)OC)cc2)cc1	15.1
O=C(O)c1nn(Cc2ccc(Cl)cc2Cl)c2ccccc12	10.5
COCC(=O)N(c1c(C)cccc1C)C(C)C(=O)OC (centres undefined)	7.53
NC(=O)OCCCc1ccccc1	16.6
CCN(CC)CCOC(=O)C(C)(c1ccccc1)c1ccccc1	-6.83
CCOP(=S)(OCC)O/N=C(\C#N)c1ccccc1	-0.399
O=C(CCCCl)c1ccc(F)cc1	-3.28
C[N+]1(C)[C@@H]2CC[C@H]1CC(OC(=O)C(CO)c1ccccc1)C2 (some centres undefined)	14
CC1=C2[C@H]3OC(=O)[C@@H](C)[C@@H]3CC[C@@]2(C)C=CC1=O	-3.61
Sc1ccccc1Cl	9.23
